Screening data deposited in PubChem by National Center for Advancing Translational Sciences (NCATS).
Sampled rows, rich in hits. Any-hit rate of the full collection: about 0.18%.
ERG Ets-DNA blk: qHTS for Small Molecule Inhibitors of the ERG Ets/DNA interaction | fluorescence polarization, His-ERG Ets domain / labelled DNA | 370,000 compounds, 0.028% hits | Potency, µM (titrated, usually from 76.9 µM), without a hit: at the top dose FP activity, negative = inhibition, hits mostly inhibitors | Transcriptional regulator ERG (Homo sapiens), P11308 | AID 624246, 2012; active = well fitted inhibition curve with a large enough effect in the polarisation, with a control signal flat; inconclusive = small, poorly fitted or top-dose-only effect, or effect the other way, or a change in a side signal; inactive = no such curve, though single readings can be large or run the other way; the % refers to the polarisation;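 note: polarization taken with two DNA probes labelled with fluorescein and Texas red; potency is the fitted concentration of half-maximal effect; % of control where 0% means no effect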
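His-tagged ERG Ets domain (1 uM in the protein solution; 300mM KCl, 50mM Tris-HCl, 1mM EDTA, 1mM DTT, pH 7.5) received compound, then a probe mix of 5 nM fluorescein-DNA and 100nM Texas-615-DNA. Fluorescence polarization was read for both dyes.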
TSG101-PTAP inh: qHTS Assay for Iinhibitors of HIV-1 Budding by Blocking the Interaction of PTAP/TSG101. Tumor susceptibility gene 101 protein (Homo sapiens), Q99816. Fluorescence polarization, FITC-PTAP peptide / Tsg101 binding. Potency, µM (highest dose often 115 µM), for inactives: at the top dose activity change, negative = inhibition, actives largely listed as inhibitors. 340,000 tested, under 10 active; active = well fitted inhibition curve with a large enough effect in the main read-out, with a control signal flat, not every such curve was filed as active; inconclusive = small, poorly fitted or top-dose-only effect, or effect the other way, or a change in a side signal; inactive = no such curve, though single readings can be large or run the other way; note: potency is the fitted concentration of half-maximal effect; % of control where 0% means no effect
Target sequence (Q99816 whole entry, looked up): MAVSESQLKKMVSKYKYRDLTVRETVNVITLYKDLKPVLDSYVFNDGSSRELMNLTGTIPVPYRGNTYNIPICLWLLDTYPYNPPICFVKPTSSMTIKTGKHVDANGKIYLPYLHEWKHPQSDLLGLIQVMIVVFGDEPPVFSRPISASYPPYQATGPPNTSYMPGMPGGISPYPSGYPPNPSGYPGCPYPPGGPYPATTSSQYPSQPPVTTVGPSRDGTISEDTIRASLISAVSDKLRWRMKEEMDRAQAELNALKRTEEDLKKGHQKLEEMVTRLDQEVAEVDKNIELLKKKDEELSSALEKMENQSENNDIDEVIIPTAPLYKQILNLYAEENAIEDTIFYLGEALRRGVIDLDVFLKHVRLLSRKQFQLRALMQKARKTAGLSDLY
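Fluorescence anisotropy tracks displacement of a FITC-tagged PTAP peptide (50 nM) from the Tsg101 binding domain (10 uM), following a 20 min room-temperature incubation at pH 7.5.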
mIDH1 inhibitor: qHTS for Inhibitors of mutant isocitrate dehydrogenase 1 (IDH1): qHTS. Isocitrate dehydrogenase [NADP] cytoplasmic (Homo sapiens), O75874. IDH1-R132H enzyme, NADPH consumption, diaphorase/resazurin fluorescence. Potency, µM (highest dose often 76.6 µM), for the others: at the highest dose activity change, negative = inhibition, hits mostly inhibitors. 390,000 compounds, 0.093% hits; note: potency is the fitted concentration of half-maximal effect; % is set by controls: 0 for no effect and ±100 for the full control effect; nearly all actives have a fitted effect of over 65% in size
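IDH1-R132H (0.5 ug/mL) preincubated 30 min with compound, then NADPH (0.016 mM) and alpha-KG (2 mM) added; 80 min at RT, pH 7.5. Remaining NADPH coupled via diaphorase/resazurin to fluorescence (540/590 nm); concentration-response curves normalized to no-enzyme control.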
Anesthetic bind: qHTS Assay for Identification of Novel General Anesthetics; Ferritin light chain (Equus caballus), P02791; apoferritin/1-aminoanthracene competitive binding, fluorescence; Potency, µM (doses to about 77.5 µM), inactives show at the top dose activity change, negative = displacement, actives largely listed as inhibitors; 350,000 compounds, 0.074% hits; AID 485281, 2010; note: potency is the fitted concentration of half-maximal effect; % is set by controls: 0 for no effect and ±100 for the full control effect; nearly all actives have a fitted effect of over 20% in size
Target sequence (P02791 2-175 limits assumed): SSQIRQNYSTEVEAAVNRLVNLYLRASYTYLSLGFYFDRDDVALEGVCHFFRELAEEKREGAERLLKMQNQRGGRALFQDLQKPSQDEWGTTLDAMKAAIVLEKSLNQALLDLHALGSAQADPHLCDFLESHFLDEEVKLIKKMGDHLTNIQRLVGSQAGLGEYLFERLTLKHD
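Steps: apoferritin (10 uM) was premixed with half-saturated 1-AMA in PBS, compounds were pin-transferred, plates stood 10 min at room temperature, fluorescence was read at 380/535 nm, and curves were fitted with a Hill equation.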
Resorufin autofl: qHTS for Inhibitors of mutant isocitrate dehydrogenase 1 (IDH1): Cherrypicks Autofluorescence Interference. inhibition of signal, % at 51.2 µM. shares compounds with mIDH1 inhibitor. 750 tested, under 10 active. Resorufin detection reagent fluorescence interference, cell-free;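 note: 0% = wells with normal resorufin and full inhibition = wells lacking resorufin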
IDH1 WT: qHTS for Inhibitors of mutant isocitrate dehydrogenase 1 (IDH1): Cherrypicks in WT IDH1. shares compounds with mIDH1 inhibitor. WT IDH1 enzyme, NADPH diaphorase/resazurin fluorescence. Potency, µM (top dose mostly 115 µM), without a hit: at the top dose activity change, negative = inhibition, most hits filed as inhibitors. 750 compounds, 9% hits;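 note: potency is the fitted concentration of half-maximal effect; 0% = full WT IDH1 enzyme control and full inhibition = no enzyme wells; nearly all actives have a fitted effect of over 55% in size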
IDH1 R132H conf: qHTS for Inhibitors of mutant isocitrate dehydrogenase 1 (IDH1): Confirmation of Cherrypicks | shares compounds with mIDH1 inhibitor | IDH1 R132H enzyme, NADPH diaphorase/resazurin fluorescence | Potency, µM (highest dose often 76.6 µM), for inactives: top-dose activity change, negative = inhibition, most hits filed as inhibitors | 750 compounds, 83% hits | AID 624002, 2012; note: potency is the fitted concentration of half-maximal effect; nearly all actives have a fitted effect of over 50% in size
An asterisk follows results filed as active; u = inconclusive; x = not tested or not shown; [ ] = another dose, or the depositor's remark. Unless noted, calls come from the whole dose curve; as a rule, active = well fitted curve in the direction sought with a large enough effect; inconclusive = small, poorly fitted or top-dose-only effect, or another doubt; inactive = no such curve, though single readings can be large; an effect the other way counts as inactive or inconclusive.

SMILES	ERG Ets-DNA blk	TSG101-PTAP inh	mIDH1 inhibitor	Anesthetic bind	Resorufin autofl	IDH1 WT	IDH1 R132H conf
O=C(NC(Nc1nc2ccc([N+](=O)[O-])cc2s1)(C(F)(F)F)C(F)(F)F)c1cccnc1	4.4%	-4.9%	u	-13.0%	6.0	-3.0%	12.6µM*
COc1ccc(C(=O)Nc2nc3n(n2)C(c2ccccc2)C=C(c2ccccc2)N3)cc1 (centres undefined)	11.1%	x	-6.2%	515.1%	x	x	x
Cc1ccc(-n2c(SCC(=O)O)nc3c(sc(=S)n3-c3ccc(C)c(C)c3)c2=O)cc1	7.6%	-10.8%	5.1%	-8.9%	x	x	x
CCN(C(=O)c1cc2c(C)nc3ccccc3c2o1)c1cc(Cl)ccc1OC	-8.6%	-1.8%	32.9µM*	-7.0%	-5.8	4.7%	20µM*
CCCC(=O)OCC(=O)Nc1ccc([N+](=O)[O-])cc1C#N	12.8%	-6.6%	18.9%	-2.5%	x	x	x
COc1ccc(N=C2S/C(=C\c3ccc(OC(C)C(=O)O)c(OC)c3)C(=O)N2CCc2c[nH]c3ccccc23)cc1 (centres undefined)	29.7%	-4.3%	u	-7.0%	-2.2	u	28.2µM*
COc1ccc(N2C(=O)CCSC23C(=O)N(Cc2ccc(F)cc2)c2ccccc23)cc1Cl (centres undefined)	-4.4%	x	u	u	2.8	0.5%	31.6µM*
Cc1cccc(N2CCN(S(=O)(=O)c3ccc4c(c3)C(C(C)C)C(=O)N4)CC2)c1C (centres undefined)	-8.1%	x	39.8µM*	-0.4%	3.3	6.0%	22.4µM*
COc1cc2cnc(-c3ccccc3)c(-c3ccc(C(F)(F)F)cc3)c2cc1OC	-14.0%	u	u	x	-2.8	-0.6%	15.8µM*
O=C(O)c1ccccc1NS(=O)(=O)c1ccc(N/N=C/c2cccc(O)c2O)c([N+](=O)[O-])c1	x	-12.9%	41.4µM*	x	8.0	u	14.1µM*
N#Cc1c2c(c(Nc3ccccc3)n3c1nc1ccccc13)CCC2	0.7%	-1.1%	-3.3%	-0.5%	x	x	x
CN(C(=O)c1cccc(NC(=O)Cc2ccc(NC(=O)C3CCN(C(=O)C4CCCC4)CC3)cc2)c1)C1CCCC1	-3.8%	-0.9%	5.5%[38.3 µM]	x	x	x	x
CCCCCC1C(=O)CCC1CC(=O)O (centres undefined)	x	x	x	-3.6%	x	x	x
C=CS(=O)(=O)c1c2cc(OC)ccc2nc2ccc(OC)cc12	0.3%	u	u	x	2.1	28.2µM*	10µM*
CCC(=O)Nc1ccc(C(=O)OCC(=O)c2ccc(C)c([N+](=O)[O-])c2)cc1	2.4%	0.3%	5.8%	-15.0%	x	x	x
CC1(C)O[C@@H]2C[C@H]3[C@@H]4CCC5=CC(=O)C=C[C@]5(C)[C@@]4(F)[C@@H](O)C[C@]3(C)[C@]2(C(=O)CO)O1	-11.1%	3.0%	-12.6%	-5.8%	x	x	x
O=C1SCCc2c1n(Cc1ccccc1)c1ccccc21	4.7%	-4.3%	7.0%	-12.1%	x	x	x
COc1cc2c(-c3ccccc3O)nc3c(c(C)nn3-c3ccccc3)c2cc1OC	-5.9%	2.1%	29.6%	1.2%	x	x	x
CCN(CC)CCn1c(=N)n(CC(O)COc2ccccc2C)c2ccccc21 (centres undefined)	2.8%	x	x	-12.0%	x	x	x
COC(=O)[C@@]12CCCCN1[C@H](c1ccc(-c3ccc(OC)cc3)c(OC)c1)[C@@H]1C(=O)N(C)C(=O)[C@@H]12	-0.1%	-0.9%	35.5µM*	x	4.1	5.1%	5.01µM*
